Results filed as inconclusive are left out. Activity calls are given as the source filed them. The call rests on the fitted dose curve.

Drawing on PubChem BioAssay (Tox21), this text covers outcome for 40 compounds.

In this test the target is Thyrotropin receptor (Homo sapiens) (UniProt P16473). Put plainly: qHTS assay to identify small molecule antagonists of the thyroid stimulating hormone receptor (TSHR) signaling pathway (AID 1259385). Further: nearly all actives have a fitted effect of over 20% in size. Conditions: TSHR-HEK293 cAMP HTRF, TSH-stimulated antagonist mode; series mostly up to 92.4 µM. The text has this: U.S. Tox21 Program National Center for Advancing Translational Sciences [NCATS] NIH Chemical Genomics Center [NCGC] U.S. Environmental Protection Agency [EPA] National Institutes of Environmental Health Sciences [NIEHS] National Toxicology Program [NTP] U.S. Food and Drug Administration [FDA] Tox21 Assay Overview: TSHR is the receptor for thyrotropin (thyroid stimulating hormone or TSH), a member of the glycoprotein hormone family. TSH is released by the anterior pituitary gland and is the main regulator of thyroid gland growth and development. Upon binding circulating thyrotropin, a G-protein signal cascade activates adenylyl cyclase and […] cAMP concentration is increased. cAMP is a key second messenger involved extensively in cellular signal transduction pathways associated with the majority of G-protein coupled receptors (GPCRs). The activation of these GPCRs by neurotransmitters, lipids, nucleotides, peptides and hormones results in the activation or the inhibition of plasma membrane-bound adenylate cyclase through heterotrimeric G-proteins. A cell-based TSHR assay can be used to screen chemical compounds that modulate TSHR either in agonist or antagonist mode.
Chain of Thyrotropin receptor (Homo sapiens) (P16473 whole entry, looked up): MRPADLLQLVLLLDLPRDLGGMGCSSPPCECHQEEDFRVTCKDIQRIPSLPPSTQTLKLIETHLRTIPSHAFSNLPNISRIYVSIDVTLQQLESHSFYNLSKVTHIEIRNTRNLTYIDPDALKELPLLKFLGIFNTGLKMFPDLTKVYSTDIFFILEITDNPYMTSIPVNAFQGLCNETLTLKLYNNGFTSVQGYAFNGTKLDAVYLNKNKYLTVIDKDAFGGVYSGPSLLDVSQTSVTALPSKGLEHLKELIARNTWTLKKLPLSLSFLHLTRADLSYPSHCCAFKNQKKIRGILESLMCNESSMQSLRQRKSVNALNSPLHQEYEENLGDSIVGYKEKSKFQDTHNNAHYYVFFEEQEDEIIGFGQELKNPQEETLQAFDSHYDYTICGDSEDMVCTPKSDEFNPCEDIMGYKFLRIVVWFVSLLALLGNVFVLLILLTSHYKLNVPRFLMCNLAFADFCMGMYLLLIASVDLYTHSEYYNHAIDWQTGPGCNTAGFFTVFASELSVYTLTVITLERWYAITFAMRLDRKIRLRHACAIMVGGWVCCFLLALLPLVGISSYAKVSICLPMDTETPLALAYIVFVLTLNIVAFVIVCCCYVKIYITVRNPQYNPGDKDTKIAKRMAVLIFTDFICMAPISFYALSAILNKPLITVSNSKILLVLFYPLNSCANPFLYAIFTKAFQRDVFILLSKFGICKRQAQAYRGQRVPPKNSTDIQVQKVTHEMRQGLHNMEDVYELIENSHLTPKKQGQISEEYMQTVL
Tox21 Assay Protocol Summary: TSHR-Hek293 cells were dispensed at 800 cells/4uL/well in 1536-well white plates using a Multidrop dispenser. After the assay plates were incubated at a 37C/5% CO2 incubator for 18 hrs, 23 nL of compounds dissolved in DMSO, positive controls or DMSO only was transferred to the assay plate by a pin tool, followed by 1 ul medium containing Ro20-1724. For the antagonist mode screening, 1 uL of TSH was added on the top of the cell/compound mixtures to achieve a final agonist concentration of 1.5 ng/mL. After 30 min of incubation at room temperature, 2.5 ul/well of cAMP-d2 and 2.5 ul/well of anti-cAMP-cryptate were added respectively into the assay plates using a Flying Reagent Dispenser. The plates were incubated at room temperature for 1 hr. The fluorescence intensity in the plates was measured using an Envision plate reader. Each test compound was measured at 15 concentrations and in triplicates.
A general note: Quantitative high-throughput screening tests each substance at several concentrations.
With `CC(=O)[C@@]1(O)CC[C@H]2[C@@H]3CCC4=CC(=O)CC[C@]4(C)[C@H]3CC[C@@]21C`, the compound was called inactive. Under `OC1CCCC1` stands “inactive”; under `O=S(=O)(Oc1ccc(Cl)cc1Cl)c1ccccc1`, “inactive”; under `CN(CCOc1ccc(CC2SC(=O)NC2=O)cc1)c1ccccn1` (stereo not given), “inactive”. With `CCCCC(CC)COC(=O)CCCCCCCC(=O)OCC(CC)CCCC` (stereo not given), the call was inactive. `COC(=O)c1ccc(C(=O)OC)cc1`: the call was inactive. Then `CC(C)(C)C1CCC(O)CC1` (stereo not given), with “inactive”; and `NCCNCCNCCNCCN`, with “inactive”; and `CCCCC(CC)COC(=O)/C=C\C(=O)OCC(CC)CCCC` (stereo not given), with “inactive”.

Take `CCC(C)C=O` (stereo not given): the result was inactive.

For `CS(=O)(=O)Nc1ccc([N+](=O)[O-])cc1Oc1ccccc1`, the outcome was inactive. Turning to `OC[C@@H](O)[C@@H](O)[C@H](O)[C@@H](O)CO`, the compound was called inactive.

In the case of `COC(=O)Nc1nc2ccc(Sc3ccccc3)cc2[nH]1`, the call was inactive. As for `ClC1=C(Cl)C(Cl)(Cl)C(Cl)=C1Cl`, the result was inactive.

As to `C=C1C2CCC(C2)C1(C)C` (stereo not given), the call was inactive. As for `O=S(=O)(O)CCS`, the result was inactive.

Take `CC1Cc2ccccc2N1NC(=O)c1ccc(Cl)c(S(N)(=O)=O)c1` (stereo not given): the compound was classed as inactive. Then `Oc1ccc2ccccc2c1`, with “inactive”; and `Cc1cc(O)c2c(c1)C(=O)c1cc(O)cc(O)c1C2=O`, with “inactive”; and `O=Nc1ccc(O)cc1`, with “inactive”. Under `CCCCCCCCC` stands “inactive”.

For `COCC(=O)O`, the compound was called inactive. Under `CC[Si](OC(C)=O)(OC(C)=O)OC(C)=O` stands “inactive”; under `NS(=O)(=O)c1cc2c(cc1Cl)NC=NS2(=O)=O`, “inactive”. For `CCCCCCCCCCC=CC1CC(=O)OC1=O` (stereo not given), the outcome was inactive.

In the case of `Oc1ccc(OCc2ccccc2)cc1`, the compound was classed as inactive. Then `COCC(C)O` (stereo not given), with “inactive”.

Consider `CCc1ccc(O)cc1`, for which the result was inactive. Then `Oc1ccc2ccccc2c1N=Nc1ccccc1`, with “inactive”. Then `CCOC(=O)/C=C\C(=O)OCC`, with “inactive”; and `C=C(C#N)C(=O)OCC`, with “inactive”; and `O=C(c1ccc(O)cc1)c1ccc(O)cc1O`, with “inactive”. As for `Clc1ccc(Cl)c(Cl)c1Cl`, the outcome was inactive. Under `COC(=O)c1ccccc1O` stands “inactive”; under `Nc1nc2ncc(CNc3ccc(C(=O)N[C@@H](CCC(=O)O)C(=O)O)cc3)nc2c(=O)[nH]1`, “inactive”; under `O=[N+]([O-])c1cccc(Cl)c1`, “inactive”. Then `CC#C[C@]1(O)CC[C@H]2[C@@H]3CCC4=CC(=O)CCC4=C3[C@@H](c3ccc(N(C)C)cc3)C[C@@]21C`, with “inactive”. With `c1ccc2ccccc2c1`, the compound was classed as inactive. Consider `CN(C)c1cccc(O)c1`, for which the call was inactive. In the case of `CNC[C@H](O)[C@@H](O)[C@H](O)[C@H](O)CO`, the compound was classed as inactive.
